# Molecular target: PRDM9Cst (Mus musculus (CAST/EiJ))
# Test: competition EMSA; competition against biotin-labeled 75-bp Hlx1 B6 oligo; 10 mM Tris pH 7.5, 50 mM KCl, 1 mM DTT, 50 ng/ul poly(dI/dC), 0.05% NP-40, crude E. coli extract 3 ul in 20 ul; 1 h with unlabeled competitor, then 4 h with biotin-labeled 75-bp Hlx1; temperature not stated; high values mean tight binding
# Details: tags: N-terminal His tag (pBAD/HisB); dsDNA, one strand shown
# Sequence of PRDM9Cst (Mus musculus (CAST/EiJ)) (chain, as listed by the source): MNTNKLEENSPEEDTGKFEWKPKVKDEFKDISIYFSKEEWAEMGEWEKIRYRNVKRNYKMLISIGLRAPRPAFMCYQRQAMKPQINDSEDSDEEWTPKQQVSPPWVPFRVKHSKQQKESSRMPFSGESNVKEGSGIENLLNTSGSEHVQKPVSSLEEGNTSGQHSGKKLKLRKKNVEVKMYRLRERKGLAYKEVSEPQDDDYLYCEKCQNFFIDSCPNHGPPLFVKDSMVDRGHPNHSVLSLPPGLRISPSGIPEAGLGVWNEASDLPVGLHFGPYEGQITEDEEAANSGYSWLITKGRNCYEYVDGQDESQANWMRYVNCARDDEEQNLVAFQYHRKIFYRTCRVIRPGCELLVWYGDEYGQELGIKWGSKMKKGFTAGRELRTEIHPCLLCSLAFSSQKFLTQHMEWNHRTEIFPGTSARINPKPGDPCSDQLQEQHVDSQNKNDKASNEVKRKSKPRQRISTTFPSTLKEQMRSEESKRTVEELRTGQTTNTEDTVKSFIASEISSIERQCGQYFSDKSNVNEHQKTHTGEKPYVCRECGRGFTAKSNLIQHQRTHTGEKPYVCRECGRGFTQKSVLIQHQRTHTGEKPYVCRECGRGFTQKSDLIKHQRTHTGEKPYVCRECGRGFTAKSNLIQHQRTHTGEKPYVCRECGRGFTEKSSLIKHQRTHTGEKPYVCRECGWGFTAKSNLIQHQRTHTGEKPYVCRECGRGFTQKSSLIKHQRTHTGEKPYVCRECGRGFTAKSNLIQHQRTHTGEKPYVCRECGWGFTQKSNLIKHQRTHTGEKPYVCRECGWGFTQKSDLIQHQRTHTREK
row,Sequence,binding signal
1,ATAGTGTGCAGACTTGGACCCTGCCCTCTCTTT,"-0.1 Bmut (0 = wild type, -1 = scrambled)"
2,ATAGTGTGCAGACTTGGACCCCGCCCTTTCTTT,"-0.1 Bmut (0 = wild type, -1 = scrambled)"
3,ATTGTGTGCAGACTTGGACCCTGCCCTTTCTTT,"-0.1 Bmut (0 = wild type, -1 = scrambled)"
4,ATAGTGTGCAGACTTGGACCCTGCCCTTTCTGT,"0.09 Bmut (0 = wild type, -1 = scrambled)"
5,ATAGTGTGCAGACTTGGACCCTGCCCTTCCTTT,"-0.1 Bmut (0 = wild type, -1 = scrambled)"
6,ATAGTGTACAGACTTGGACCCTGCCCTTTCTTT,"0.1 Bmut (0 = wild type, -1 = scrambled)"
7,ATAGTGTGCAGACTTCGACCCTGCCCTTTCTTT,"-0.2 Bmut (0 = wild type, -1 = scrambled)"
8,ATAGTGTGCAGACTTGGACCCTGCCCTTGCTTT,"-0 Bmut (0 = wild type, -1 = scrambled)"
9,ATAGTGTGCAGACTTGGGCCCTGCCCTTTCTTT,"0.3 Bmut (0 = wild type, -1 = scrambled)"
10,ATAGTGTGCAGACTTGGACCCTGCCCTTTGTTT,"-0 Bmut (0 = wild type, -1 = scrambled)"
11,ATAGTCTGCAGACTTGGACCCTGCCCTTTCTTT,"0.1 Bmut (0 = wild type, -1 = scrambled)"
12,ATAGTGTGCAGACTTGGAACCTGCCCTTTCTTT,"-0.1 Bmut (0 = wild type, -1 = scrambled)"
13,ATATTGTGCAGACTTGGACCCTGCCCTTTCTTT,"0.3 Bmut (0 = wild type, -1 = scrambled)"
14,ATAGTGTGCAGACTTGGACCCTGCTCTTTCTTT,"-0.2 Bmut (0 = wild type, -1 = scrambled)"
15,ATAGTGTGAAGACTTGGACCCTGCCCTTTCTTT,"-0.1 Bmut (0 = wild type, -1 = scrambled)"
16,AGAGTGTGCAGACTTGGACCCTGCCCTTTCTTT,"-0.8 Bmut (0 = wild type, -1 = scrambled)"
17,ATAGTGTGCAGACTTGGACCATGCCCTTTCTTT,"0.07 Bmut (0 = wild type, -1 = scrambled)"
18,ATAGTGTGCAGACTGGGACCCTGCCCTTTCTTT,"-0.3 Bmut (0 = wild type, -1 = scrambled)"
19,ATAGTGTGCAGACTTGGTCCCTGCCCTTTCTTT,"0.1 Bmut (0 = wild type, -1 = scrambled)"
20,ATAGTGTGCAGACTTGGACCCTGACCTTTCTTT,"-0.3 Bmut (0 = wild type, -1 = scrambled)"
21,ATAGTGTGCACACTTGGACCCTGCCCTTTCTTT,"-0.2 Bmut (0 = wild type, -1 = scrambled)"
22,ATGGTGTGCAGACTTGGACCCTGCCCTTTCTTT,"0 Bmut (0 = wild type, -1 = scrambled)"
23,ATAGTGTGCAGACTTGGACCCTGGCCTTTCTTT,"0.03 Bmut (0 = wild type, -1 = scrambled)"
24,ATAGTGTGCAGACTTGGATCCTGCCCTTTCTTT,"-0.3 Bmut (0 = wild type, -1 = scrambled)"
25,ATAGTGTGCAGACTTGGACCCTGCCCTTTCGTT,"0.12 Bmut (0 = wild type, -1 = scrambled)"
26,ATAGTGTGCAGACTTGGACCCTGCCCTTTCTTG,"0.09 Bmut (0 = wild type, -1 = scrambled)"
27,ATAGTGTGCAGAATTGGACCCTGCCCTTTCTTT,"-0.1 Bmut (0 = wild type, -1 = scrambled)"
28,ATAGTGGGCAGACTTGGACCCTGCCCTTTCTTT,"-0.7 Bmut (0 = wild type, -1 = scrambled)"
29,ATAGTGTGCAGACTTGGACCCTGCCCTTTCATT,"0.08 Bmut (0 = wild type, -1 = scrambled)"
30,ATAGTGTGCAGACTAGGACCCTGCCCTTTCTTT,"0 Bmut (0 = wild type, -1 = scrambled)"
